Results filed as inconclusive are left out. A call without a number means that no potency is given here. Calls of active or inactive are those of the source. Unless noted, the call rests on the fitted dose curve; in most records, active means well fitted curve in the direction sought with a large enough effect in the repeat runs; inconclusive means weak or mixed curves; inactive means no such curve, though single readings can be large; an effect the other way counts as inactive or inconclusive.
Columns and labels:
[1] = qHTS assay to identify small molecule antagonists of the thyroid receptor (TR) signaling pathway (AID 743065); further: nearly all actives have a fitted effect of over 55% in size; further: potency means the concentration at half of the fitted maximal effect
Outline: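 GH3.TRE-Luc rat pituitary cells (two TREs driving luciferase) were dosed with compound, then stimulated with 1 nM T3 (final) for 23.5 h at 37 C. ONE-Glo luminescence was the read-out, with CellTiter-Fluor fluorescence as the cytotoxicity counter-screen.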

[2] = test system: thyroid hormone receptor (rat, GH3 cells); assay: qHTS assay to identify small molecule agonists of the thyroid receptor (TR) signaling pathway (AID 743066; calls by dose curve)
[3] = biological target: Estrogen receptor (Homo sapiens) (UniProt P03372); assay: qHTS assay to identify small molecule antagonists of the estrogen receptor alpha (ER-alpha) signaling pathway (AID 743069; active means well fitted curve in the direction sought with a large enough effect in the signal ratio in the repeat runs, not every such curve was filed as active; the % refers to the signal ratio)
Sequence of Estrogen receptor (Homo sapiens) (P03372 whole entry, looked up): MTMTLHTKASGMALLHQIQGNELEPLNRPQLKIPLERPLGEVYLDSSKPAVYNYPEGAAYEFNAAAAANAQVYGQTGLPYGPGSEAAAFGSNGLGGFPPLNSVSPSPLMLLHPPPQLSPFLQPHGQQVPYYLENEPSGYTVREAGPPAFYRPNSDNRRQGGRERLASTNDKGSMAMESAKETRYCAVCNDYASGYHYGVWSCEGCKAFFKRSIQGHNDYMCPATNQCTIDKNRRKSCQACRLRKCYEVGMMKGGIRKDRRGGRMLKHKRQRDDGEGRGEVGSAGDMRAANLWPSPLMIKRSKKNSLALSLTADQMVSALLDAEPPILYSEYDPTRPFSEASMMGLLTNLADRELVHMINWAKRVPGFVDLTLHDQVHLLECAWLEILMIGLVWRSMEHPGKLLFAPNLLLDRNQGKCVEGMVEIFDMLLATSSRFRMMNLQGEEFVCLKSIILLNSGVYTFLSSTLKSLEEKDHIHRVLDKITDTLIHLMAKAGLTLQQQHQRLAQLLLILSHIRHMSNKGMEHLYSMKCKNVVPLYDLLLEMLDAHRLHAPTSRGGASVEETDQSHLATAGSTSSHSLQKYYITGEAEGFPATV
Outline: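 Beta-lactamase FRET fluorescence is read after 2 hr at room temperature with LiveBLAzer B/G substrate. Before that, ER-alpha-bla HEK293 cells sit 4 hr after plating, then receive compound plus 17beta-estradiol and incubate 18 hr at 37C.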

[4] = qHTS assay to identify small molecule antagonists of the estrogen receptor alpha (ER-alpha) signaling pathway - cell viability counter screen (AID 743074; calls by dose curve;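 further: HEK293 cells carrying ER-alpha-UAS-bla reporter stimulated with 17beta-estradiol; nearly all actives have a fitted effect of over 45% in size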)
[5] = biological target: Estrogen receptor (Homo sapiens) (UniProt P03372); assay: qHTS assay to identify small molecule agonists of the estrogen receptor alpha (ER-alpha) signaling pathway (AID 743075; calls by dose curve;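 further: HEK293 GripTite cells with ER-alpha and UAS-driven beta-lactamase reporter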)
[6] = biological target: Estrogen receptor (Homo sapiens) (UniProt P03372); assay: qHTS assay to identify small molecule agonists of the estrogen receptor alpha (ER-alpha) signaling pathway using the BG1 cell line (AID 743079); further: nearly all actives have a fitted effect of over 20% in size; further: potency means the concentration at half of the fitted maximal effect
[7] = qHTS assay to identify small molecule antagonists of the estrogen receptor alpha (ER-alpha) signaling pathway using the BG1 cell line (AID 743080; calls by dose curve;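 further: BG1 cells stimulated with 17beta-estradiol alongside compound; series mostly up to about 70 µM; nearly all actives have a fitted effect of over 25% in size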)
Outline: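 Luminescence from a 4×ERE-luciferase reporter in BG1-Luc-4E2 cells served as read-out. Cells, pre-cultured 5 days in stripped-serum phenol-red-free medium, were exposed to compound with 17beta-estradiol co-stimulation for 21.5 h at 37 C.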

[8] = qHTS assay to identify small molecule antagonists of the estrogen receptor alpha (ER-alpha) signaling pathway using the BG1 cell line - cell viability counter screen (AID 743081);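 further: compound given together with 17beta-estradiol as the ER stimulus; series mostly up to about 70 µM; nearly all actives have a fitted effect of over 45% in size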
[9] = biological target: Aromatase (Homo sapiens) (UniProt P11511); assay: qHTS assay to identify aromatase inhibitors (AID 743083); further: series mostly up to about 70 µM; nearly all actives have a fitted effect of over 55% in size
Sequence of Aromatase (Homo sapiens) (P11511 whole entry, looked up): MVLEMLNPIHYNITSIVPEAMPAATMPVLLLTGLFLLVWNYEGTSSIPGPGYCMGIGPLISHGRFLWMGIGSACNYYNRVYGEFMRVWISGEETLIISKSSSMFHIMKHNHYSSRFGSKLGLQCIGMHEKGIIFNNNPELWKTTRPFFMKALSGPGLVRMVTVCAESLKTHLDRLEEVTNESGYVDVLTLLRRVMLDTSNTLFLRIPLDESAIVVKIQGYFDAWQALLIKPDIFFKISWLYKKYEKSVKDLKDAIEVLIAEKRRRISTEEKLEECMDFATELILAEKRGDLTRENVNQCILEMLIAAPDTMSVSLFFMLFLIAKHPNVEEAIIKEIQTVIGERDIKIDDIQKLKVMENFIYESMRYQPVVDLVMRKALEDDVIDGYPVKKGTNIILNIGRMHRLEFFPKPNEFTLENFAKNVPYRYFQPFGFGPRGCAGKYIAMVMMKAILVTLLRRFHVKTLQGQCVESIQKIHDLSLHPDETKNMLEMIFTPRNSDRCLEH

[10] = qHTS assay to identify aromatase inhibitors - cell viability counter screen (AID 743084);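 further: cells stimulated with testosterone during compound exposure; nearly all actives have a fitted effect of over 55% in size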; further: potency means the concentration at half of the fitted maximal effect

SMILES: Cc1ccc(N(CCO)CCO)cc1
- Potency [1]: inactive
- Potency [2]: inactive
- Potency [3]: inactive
- Potency [4]: inactive
- Potency [5]: inactive
- Potency [6]: inactive
- Potency [7]: inactive
- Potency [8]: inactive
- Potency [9]: inactive
- Potency [10]: inactive

SMILES: O=c1[nH][nH]c(=O)c2cc([N+](=O)[O-])ccc12
- Potency [1]: inactive
- Potency [2]: inactive
- Potency [3]: inactive
- Potency [4]: inactive
- Potency [5]: inactive
- Potency [6]: inactive
- Potency [7]: inactive
- Potency [8]: inactive
- Potency [9]: inactive
- Potency [10]: inactive

SMILES: CC(=O)c1ccc[nH]1
- Potency [1]: inactive
- Potency [2]: inactive
- Potency [3]: inactive
- Potency [4]: inactive
- Potency [5]: inactive
- Potency [6]: inactive
- Potency [7]: inactive
- Potency [8]: inactive
- Potency [9]: inactive
- Potency [10]: inactive

SMILES: C=CC(=O)O
- Potency [1]: inactive
- Potency [2]: inactive
- Potency [3]: inactive
- Potency [4]: inactive
- Potency [5]: inactive
- Potency [6]: inactive
- Potency [7]: inactive
- Potency [8]: inactive
- Potency [9]: inactive
- Potency [10]: inactive

SMILES: c1ccc(CNc2ncnc3c2ncn3C2CCCCO2)cc1 (stereo not drawn)
- Potency [1]: inactive
- Potency [2]: inactive
- Potency [3]: inactive
- Potency [4]: inactive
- Potency [5]: inactive
- Potency [6]: 3.44 µM (active)
- Potency [8]: inactive
- Potency [9]: inactive
- Potency [10]: inactive

SMILES: CC(=O)Oc1cccc(O)c1
- Potency [1]: inactive
- Potency [2]: inactive
- Potency [3]: inactive
- Potency [4]: inactive
- Potency [5]: inactive
- Potency [6]: inactive
- Potency [8]: inactive
- Potency [9]: inactive
- Potency [10]: inactive

SMILES: O=NN(CCCl)C(=O)NCCCl
- Potency [1]: inactive
- Potency [2]: inactive
- Potency [3]: inactive
- Potency [4]: inactive
- Potency [5]: inactive
- Potency [6]: inactive
- Potency [7]: inactive
- Potency [8]: inactive
- Potency [9]: inactive
- Potency [10]: inactive

SMILES: Cc1ccc(S(=O)(=O)NC(=O)NC2CCCCC2)cc1
- Potency [1]: inactive
- Potency [2]: inactive
- Potency [3]: inactive
- Potency [4]: inactive
- Potency [5]: inactive
- Potency [6]: inactive
- Potency [7]: inactive
- Potency [8]: inactive
- Potency [9]: inactive
- Potency [10]: inactive

SMILES: O=C(Nc1ccc(C(=O)O)c(O)c1)c1ccccc1
- Potency [1]: inactive
- Potency [2]: inactive
- Potency [3]: inactive
- Potency [4]: inactive
- Potency [5]: inactive
- Potency [6]: inactive
- Potency [7]: inactive
- Potency [8]: inactive
- Potency [9]: inactive
- Potency [10]: inactive

SMILES: Nc1ccc(NC(=O)c2ccc(N)cc2)cc1
- Potency [1]: inactive
- Potency [2]: inactive
- Potency [3]: inactive
- Potency [4]: inactive
- Potency [5]: inactive
- Potency [6]: inactive
- Potency [7]: inactive
- Potency [8]: inactive
- Potency [10]: 54.5 µM (active)

SMILES: c1ccc2sc(SSc3nc4ccccc4s3)nc2c1
- Potency [1]: inactive
- Potency [2]: inactive
- Potency [3]: inactive
- Potency [4]: inactive
- Potency [5]: inactive
- Potency [6]: inactive
- Potency [7]: inactive
- Potency [8]: inactive
- Potency [9]: inactive
- Potency [10]: inactive

SMILES: CC(C)c1ccc(C(=O)N=C(N)N)cc1S(C)(=O)=O
- Potency [1]: inactive
- Potency [2]: inactive
- Potency [3]: inactive
- Potency [4]: inactive
- Potency [5]: inactive
- Potency [7]: inactive
- Potency [8]: inactive
- Potency [9]: inactive
- Potency [10]: inactive

SMILES: CC(C)C1CCC(C(=O)N[C@H](Cc2ccccc2)C(=O)O)CC1 (stereo partly drawn)
- Potency [1]: inactive
- Potency [2]: inactive
- Potency [3]: inactive
- Potency [4]: inactive
- Potency [5]: inactive
- Potency [6]: inactive
- Potency [7]: inactive
- Potency [8]: inactive
- Potency [9]: inactive
- Potency [10]: inactive

SMILES: CCCCCCCCCCCCCCN(C)C
- Potency [1]: inactive
- Potency [2]: inactive
- Potency [3]: inactive
- Potency [4]: inactive
- Potency [5]: inactive
- Potency [6]: inactive
- Potency [7]: inactive
- Potency [8]: inactive
- Potency [9]: inactive
- Potency [10]: inactive

SMILES: OCC(CO)n1cnc(-c2ccc(F)cc2)c1-c1ccnc(Oc2ccccc2)n1
- Potency [1]: inactive
- Potency [2]: inactive
- Potency [3]: inactive
- Potency [4]: inactive
- Potency [5]: inactive
- Potency [6]: inactive
- Potency [7]: inactive
- Potency [8]: inactive
- Potency [9]: inactive
- Potency [10]: inactive

SMILES: Nc1c(Cl)cc(Cl)cc1[N+](=O)[O-]
- Potency [1]: inactive
- Potency [2]: inactive
- Potency [3]: inactive
- Potency [4]: inactive
- Potency [5]: inactive
- Potency [6]: inactive
- Potency [7]: inactive
- Potency [8]: inactive
- Potency [10]: inactive

SMILES: CCN(CC)CCOc1ccccc1C(=O)CCc1ccccc1
- Potency [1]: 26.6 µM (active)
- Potency [2]: inactive
- Potency [3]: inactive
- Potency [4]: inactive
- Potency [5]: inactive
- Potency [6]: inactive
- Potency [7]: inactive
- Potency [8]: inactive
- Potency [9]: inactive
- Potency [10]: inactive

SMILES: CC(=O)OCCC1CCCCC1
- Potency [1]: inactive
- Potency [2]: inactive
- Potency [3]: inactive
- Potency [4]: inactive
- Potency [5]: inactive
- Potency [6]: inactive
- Potency [7]: inactive
- Potency [8]: inactive
- Potency [9]: inactive
- Potency [10]: inactive

SMILES: Nc1ccc(N=Nc2ccc(N)cc2)cc1
- Potency [1]: inactive
- Potency [2]: inactive
- Potency [3]: inactive
- Potency [4]: inactive
- Potency [5]: inactive
- Potency [6]: inactive
- Potency [7]: inactive
- Potency [9]: inactive

SMILES: CC(C)N(C)C
- Potency [1]: inactive
- Potency [2]: inactive
- Potency [3]: inactive
- Potency [4]: inactive
- Potency [5]: inactive
- Potency [6]: inactive
- Potency [7]: inactive
- Potency [8]: inactive
- Potency [9]: inactive
- Potency [10]: inactive

SMILES: CCCCCCC(O)CCOC(C)=O (stereo not drawn)
- Potency [1]: inactive
- Potency [2]: inactive
- Potency [3]: inactive
- Potency [4]: inactive
- Potency [5]: inactive
- Potency [6]: inactive
- Potency [7]: inactive
- Potency [8]: inactive
- Potency [9]: inactive
- Potency [10]: inactive

SMILES: O=C(NC(Cc1cc(=O)[nH]c2ccccc12)C(=O)O)c1ccc(Cl)cc1 (stereo not drawn)
- Potency [1]: inactive
- Potency [2]: inactive
- Potency [3]: inactive
- Potency [4]: inactive
- Potency [5]: inactive
- Potency [6]: inactive
- Potency [7]: inactive
- Potency [8]: inactive
- Potency [9]: inactive
- Potency [10]: inactive

SMILES: CCCCCCCCCCCCCCCC(=O)OCC
- Potency [1]: inactive
- Potency [2]: inactive
- Potency [3]: inactive
- Potency [4]: inactive
- Potency [5]: inactive
- Potency [6]: inactive
- Potency [7]: inactive
- Potency [8]: inactive
- Potency [9]: inactive
- Potency [10]: inactive

SMILES: CCSC(=O)N(CC)CC
- Potency [1]: inactive
- Potency [2]: inactive
- Potency [3]: inactive
- Potency [4]: inactive
- Potency [5]: inactive
- Potency [6]: inactive
- Potency [7]: inactive
- Potency [8]: inactive
- Potency [9]: inactive
- Potency [10]: inactive

Reference: PubChem BioAssay (Tox21)
